# Source: PubChem
# This is a sample that favours compounds with a hit; in the whole collection about 5.9% have one here.
# DAX1 inh: inhibits human nuclear receptor DAX1; AID 504766; inhibition, % at 6.75 µM; HEK293 Gal4-DAX1 luciferase reporter, luminescence; 340,000 tested, 0.99% active;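 active = inhibition above the mean over all tested compounds plus 3 SD, cut at about 4.2% in these data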;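 note: 0% = DAX1-transfected cells with DMSO and 100% = empty-vector control cells with DMSO; inhibition shows as a rise in luminescence from relieved DAX1 repression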
# HSF1 inh: HSF1 inhibition | NIH3T3-HGL HSE-luciferase, MG132-induced, luminescence 8 h; active compounds read low | activity change, negative = inhibition, % at 7.5 µM (by protocol) | AID 2098 | 300,000 tested, 0.77% active;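 active = more than half of replicate wells show activity change below -50%, luminescence cut by over half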;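 note: luciferase reports HSF-1 transcriptional activity via heat shock element; 0% = median of DMSO wells and -100% = zero luminescence signal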
# HSF-1 act: increases HSF-1 driven luciferase reporter signal. NIH3T3-HGL HSF-1 luciferase reporter, MG132, 8 h; 100% = twice DMSO control signal. activation, % at 9 µM. 300,000 tested, 1.7% active;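 active = mean replicate activation of at least 50% with a set share of replicates each reaching 50%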;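 note: 0% = median of the neutral control wells and 100% = twice that signal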
# FXN GAA850 act: activators of GAA850 frataxin (FXN) promoter; HEK293 lucGAA850 FXN promoter luciferase reporter, 24 h; percent of 10 µM SAHA response; activation, % at 6 µM; 360,000 tested, 0.56% active; AID 540364;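 active = activation above the average of all compounds screened plus 3 SD, cutoff fixed separately per campaign, cut at about 7.5% in these data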;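 note: 0% = DMSO wells and 100% = 10 µM SAHA wells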
# HSP90 refold inh: inhibitors of HSP90 luciferase refolding in rabbit reticulocyte lysate. luciferase refolding luminescence, 3 h. AID 1789. inhibition, % at 5.6 µM. 290,000 tested, 0.91% active;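 active = inhibition above the screen-wide mean plus 3 SD, computed separately per campaign, cut at about 16% in these data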;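 note: 0% = DMSO wells and 100% = 60 µM geldanamycin wells; inhibitors lower the luminescence because luciferase stays unfolded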
# AHR activator: activators of human aryl hydrocarbon receptor. P35869. AHR-responsive luciferase reporter cells, luminescence. activation, % at 5 µM. 320,000 tested, 2.5% active; in the data active = activation above about 47%;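 note: 0% = vehicle wells and 100% = reference agonist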
# An asterisk follows results filed as active; ? = inconclusive; nt = not tested or not shown.
SMILES,DAX1 inh,HSF1 inh,HSF-1 act,FXN GAA850 act,HSP90 refold inh,AHR activator
Cc1ccc(NC(=O)c2cc3cccc([N+](=O)[O-])c3[nH]2)cc1,4,88,164*,4,5,71*
CC1CC1c1ccc(/C=C(\C#N)C(=O)Nc2ccccc2Cl)o1 (stereo unspecified),1,12,31,5,2,50*
COCCN(C(=O)c1snc(C(N)=O)c1N)C(C(=O)NC1CCCCC1)c1ccc(N(C)C)cc1 (stereo unspecified),2,8,26,0,3,11
O=C(COC(=O)c1c(F)cccc1F)Nc1ccc(N2CCCCC2)cc1,0,nt,nt,2,nt,0
COc1ccc(C=CC(O)CCN2CCC3CCC(C3)C2)cc1 (stereo unspecified),2,nt,nt,-1,nt,nt
Cc1ccc(Nc2nc3ccccc3s2)cc1,3,28,60*,5,1,25
COc1ccc(/C=N/NC(=O)Nc2cccc3nsnc23)cc1,2,-10,-21,3,4,18
CC(=O)Cn1ncc(Br)c(Br)c1=O,6.6*,-94*,-94,1,1,nt
COCCN=c1scc(-c2ccco2)n1/N=C/c1ccc(O)c(O)c1O,0,nt,nt,5,1,-5
O=C(CN1CCCC1c1ccc2c(c1)OCCO2)NC(=O)Nc1ccccc1F (stereo unspecified),1,nt,nt,1,nt,nt
COc1ccc(Nc2cc(C(=O)N3CCc4ccccc4C3)c3ccccc3n2)c(OC)c1,-2,10,4,-1,5,55*
Cc1ccc(S(=O)(=O)N2C[C@H]3[C@H]4C(=O)N(c5ccccc5)C(=O)[C@H]4C[C@H](OC(=O)NC4CC4)[C@@]3(O)C2)cc1,1,nt,nt,1,nt,nt
Cc1[nH]c2ccccc2c1C(c1ccccn1)N1CCCC1 (stereo unspecified),2,-6,8,2,4,1
COc1ccc(-c2nc(CN3CCN(Cc4cccc(F)c4)CC3)c(C)o2)cc1,0,-8,-1,1,-1,9
Cc1cccc(N2CCN(Cc3ccc([N+](=O)[O-])o3)CC2)c1C,4,1,3,0,-5,57*
CN(C)/C=N/c1nc(-c2ccc3ccccc3c2)cs1,5.0*,37,46,4,1,5
O=c1c2ccccc2nc(-c2ccco2)n1/N=C/c1ccco1,-1,-7,4,1,-3,62*
Cc1ccc(CNC(=O)CSc2c3c(nc4cc(Cl)ccc24)CCCC3)o1,0,44,65*,1,2,2
C=CCc1cccc(/C=N/NC(=O)c2ccc3nc[nH]c3c2)c1O,-2,-1,2,-4,-11,-3
O=C1C=C(c2ccccc2)CC(/C=C/c2ccccc2)C1 (stereo unspecified),0,70,98*,0,-3,75*
CCc1ccc(C2=NN(C(=O)CCC(=O)O)C(c3cccs3)C2)cc1 (stereo unspecified),4.7*,13,13,4,-3,11
Cn1c(C(C#N)/C(=N\S(=O)(=O)c2cccs2)c2ccccc2)nc2ccccc21 (stereo unspecified),0,0,8,-1,0,79*
Cc1ccccc1/C(N)=N/OC(=O)c1ccc(F)cc1,0,27,58*,3,-3,31
O=C(Nc1ccc(C(F)(F)F)cc1)c1csc(-c2ccncc2)n1,-1,-3,3,3,-2,66*
COc1ccc(/C=N/NC(=O)c2nc(-c3ccccc3)cc(-c3ccccc3)n2)cc1O,-2,-6,-10,-2,3,52*
SMILES,DAX1 inh,HSF1 inh,HSF-1 act,FXN GAA850 act,HSP90 refold inh,AHR activator
Cc1ccc(/C=[N+](\[O-])c2ccc(N(C)C)cc2)c2nsnc12,-2,-57*,-61,6,6,nt
CCc1nc2c(sc3nc4c(cc32)COC(C)(C)C4)c(=O)n1Cc1ccco1,0,30,?,-1,6,53*
CC(=O)Oc1ccc2c(c1)C(=O)c1ccccc1CO2,0,5,-12,2,1,1
CCOc1ccc(NC(=O)c2ccco2)c([N+](=O)[O-])c1,3,24,54*,1,-5,2
COC(=O)[C@]1(C)N[C@H](CN(C)S(=O)(=O)c2ccc(OC(F)(F)F)cc2)[C@@H]2C(=O)N(Cc3ccccc3)C(=O)[C@@H]21,-1,nt,nt,1,nt,1
CC1CCCCC1NC(=O)CSc1nnc(C(F)(F)F)n1C (stereo unspecified),1,nt,nt,-1,nt,nt
O=C(Nc1ccccc1)C1Cc2c(-c3ccco3)ccnc2O1 (stereo unspecified),nt,nt,nt,-4,nt,nt
CCCCCCN1CC(=O)N2[C@@H](Cc3c([nH]c4ccccc34)C2(C)C)C1=O,0,-51*,-58,-2,0,3
O=C(N/N=C/c1cc(Br)c(O)c(Br)c1O)c1cccnc1,1,3,39,0,1,13
CCCCN(CC)c1nc(N)c2c(N)nc(OCC)cc2c1C#N,-3,22,57*,-2,3,11
CS(=O)(=O)c1ccc2nc(NC(=O)CCC(=O)c3cccs3)sc2c1,1,3,-3,-1,-1,52*
Cc1cc(/C=C2\C(=O)NN(c3ccccc3)C2=O)c(C)n1-c1ccccc1O,5.4*,-21,-12,-2,-5,10
COc1cccc(C(NC(C)=O)c2nc(-c3ccc4ccccc4c3)cs2)c1 (stereo unspecified),nt,nt,nt,0,nt,nt
COc1ccc2c(C)cc(N3CCN(c4ccc(F)cc4)CC3)nc2c1,-2,-1,-1,6,1,69*
CC(=O)c1ccc(Nc2cc(C)nc3c(C)cccc23)cc1,0,6,-5,0,4,49*
CCCN(CC(=O)Nc1ccccc1C)C(=O)c1ccc(=O)n(Cc2ccccc2)n1,1,-5,9,-2,nt,10
COc1ccc(-c2cc(=O)c3ccccc3[nH]2)cc1,3,-1,7,2,1,38
O=C(N/N=C/c1ccc([N+](=O)[O-])cc1)c1cc2ccccc2o1,2,-4,18,-2,2,1
CC1(C(=O)NS(=O)(=O)c2ccccc2OC(F)(F)F)CCN1C(=O)c1ccccc1 (stereo unspecified),nt,nt,nt,1,nt,nt
O=C(NCCCn1ccnc1)c1noc2c1CCCC2,1,8,31,4,3,48*
Oc1ccccc1C1Nc2cccc3cccc(c23)N1,1,-3,-1,3,-3,38
CCn1c(O)c(N=NC(=O)CNc2cccc(C)c2)c2ccccc21,0,8,-9,2,1,26
O=C(Nc1ccc(CN2CCOCC2)cc1)c1cc2ccccc2o1,-1,10,9,4,2,0
CCOC(=O)N1CCN(C(=O)CSc2nnc(Cn3c(=O)sc4ccccc43)n2C)CC1,3,nt,nt,0,-4,0
Cc1ccc(NC(=O)CNC(=O)c2ccco2)cc1Cl,2,0,-3,1,-4,15
COc1ccc(CCNc2oc(-c3ccccc3OC)nc2C#N)cc1,1,55,95*,0,-1,14
COc1ccc(CNC(=O)Cn2ncn3cccc3c2=O)cc1,nt,21,24,nt,1,71*
COc1cc([N+](=O)[O-])cc(/C=N/NC(=O)Cn2nccc2C)c1O,6.0*,-1,-13,1,9,0
